Spn MK inh: blocks S. pneumoniae mevalonate kinase; 0.48% of 65,000 active; AID 555; inhibition, % at 10 µM; purified MK, PK/LDH-coupled NADH absorbance 340 nm;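 active = ranked among the strongest by inhibition in the single 10 µM screen, a fixed top-ranked set picked for dose follow-up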
A340 absorber: absorbance at 340 nm; compound absorbance at 340 nm, fold over control; 65,000 tested, under 10 active; fold change at 10 µM;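 active = at 10 µM dose, initial 340 nm absorbance at least 2 fold that of control wells; inactive = change under 2 fold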;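 note: initial absorbance extrapolated from kinetic A340 decline of NADH oxidation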
PMK inhibit: blocks S. pneumoniae phosphomevalonate kinase | purified PMK, PK/LDH-coupled NADH absorbance 340 nm | 0.49% of 65,000 active | AID 539 | inhibition, % at 10 µM;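 active = top-ranked compounds by inhibition in the single 10 µM screen, taking a fixed number of the strongest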;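 note: 0% = full reaction with DMSO carrier and 100% = background rate without enzyme reaction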
Autofluor 339: intrinsic fluorescence of library compounds, ex339/em460 – biochemical, MLSMR library, data from DPM-DC assay, artefact control, profiling panel | compound autofluorescence, ex339/em460 nm, NADH buffer; active compounds read high; 1 = no-compound wells, NADH background | fluorescence fold increase at 10 µM | 5.5% of 65,000 active | AID 709;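 active = at 10 µM, mean starting fluorescence two-fold or more over control wells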;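 note: signal is the first read of a kinetic run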
Spn DPM-DC inh: blocks S. pneumoniae diphosphomevalonate decarboxylase; purified DPM-DC, PK/LDH coupled NADH fluorescence; calls only at 10 µM; AID 556; 0.49% of 65,000 active;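 active = the 320 compounds with the highest percent inhibition in the single-dose primary screen, excluding strongly autofluorescent ones, cut at about 32% in these data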;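 note: kinetic rate of NADH fluorescence loss reporting ADP formed by the decarboxylase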
NADH coupling: inhibitors of enzymes used to reach an NAD/NADH endpoint. coupled PK/LDH NADH assays, four targets. AID 774. 0.02% of 65,000 active. IC50, µM (top dose mostly 10 µM), inactives show top-dose inhibition;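 active = single-dose screening hits from any of four coupled enzyme assays that gave an IC50 when retested across doses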;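 note: the DPM-DC format reads NADH fluorescence rather than 340 nm absorbance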
* marks the source's active call; other numbers are inactive results; i = inactive; / = not tested or not shown; + = active, no number. Rows were chosen to be rich in hits. Some 6.8% of all compounds tested hit in one or more screens of this group.

SMILES | Spn MK inh | A340 absorber | PMK inhibit | Autofluor 339 | Spn DPM-DC inh | NADH coupling
CC(C)N1CC=C2C(C#N)=C(N)C(C#N)(C#N)C(c3ccccc3)C2C1 (centres undefined) | 6 | 1 | 0 | 2 | i | 11%
Cn1c(=O)cc(SCC(=O)NCCN2CCN(c3ccccc3F)CC2)c2cc(Cl)ccc21 | 3 | 1 | 13 | 1.2 | i | 6%
COc1ccc(NC(=O)N(C2CCCCC2)C(C)c2cccnc2)c(OC)c1 (centres undefined) | 0 | 1 | 11 | 1.1 | i | 4%
Cc1ccc(CNc2nc3ccccc3n3nnnc23)cc1 | 0 | 1.1 | 9 | 2.4* | i | 10%
COc1ccc(-c2oc3ncn4nc(Cc5ccccc5)nc4c3c2-c2ccc(OC)cc2)cc1 | 2 | 1.1 | 0 | 2.4* | / | 1%
COc1ccccc1CC1(C)NC(=O)N(CC(=O)N2CC(C)OC(C)C2)C1=O (centres undefined) | 7 | 1 | 12 | 1.1 | i | 6%
CCC(C(=O)Nc1nnc(-c2ccco2)s1)c1ccccc1 (centres undefined) | 3 | 1.1 | 10 | 1.4 | i | 4%
COC(=O)c1cnn2c(C)c(Cc3cccc(F)c3)c(C)nc12 | 4 | 1.1 | 11 | 2.1* | / | 8%
Cc1ccc2cc3c(NC(=O)c4ccco4)nn(C)c3nc2c1 | 9 | 1.1 | 6 | 2.9* | + | 17%
Cc1occc1C(=O)NCCCc1ccccc1 | 0 | 1.1 | 0 | 1.1 | i | 0%
O=C(NCC(F)(F)F)N1CCOCC1 | 5 | 1 | 0 | 1 | i | 2%
O=c1c2[nH]c3ccccc3c2ncn1CCN1CCCCC1 | 9 | 1 | 5 | 2.1* | i | 11%
O=C(OCc1c(Cl)nc2sccn12)c1cc2c(s1)CCCC2 | 4 | 1 | 13 | 1.1 | i | 6%
c1ccc2[nH]c(-c3cscn3)nc2c1 | 4 | 0.97 | 3 | 0.99 | i | 2%
COC(=O)NCCOC(=O)N(O)c1ccc(Br)cc1 | 0 | 1 | 2 | 1.1 | i | 1%
Cc1cc(C)n(CC2CC(=O)N(c3ccc(Cl)c(Cl)c3)C2=O)n1 (centres undefined) | 0 | 1 | 3 | 1 | i | 1%
Oc1ccccc1C1=Nc2ncnn2C(c2ccc(F)cc2)C1 (centres undefined) | 6 | 1.1 | 10 | 1.1 | i | 5%
COc1ccc(CN2CCCC(C(=O)N3CCCC3)C2)cc1 (centres undefined) | 0 | 1 | 10 | 1.1 | i | 3%
CCOC(=O)C1=C(C)N(C)C(C)=C(C(=O)OCC)C1c1ccncc1 | 8 | 1.1 | 1 | 1.1 | i | 3%
CCN(c1ccccc1)c1cc(C)nc2nc(C)nn12 | 5 | 1.1 | 15 | 1 | i | 7%
O=C(NCc1cn2ccccc2n1)c1ccccc1 | 52* | 0.99 | 12 | 1 | i | 21%
CN(C)CCN(C)Cc1ccc2c(c1)Cc1ccccc1-2 | 4 | 1 | 0 | 1.1 | i | 1%
Cc1oc(C(=O)O)cc1COc1ccc2c(C)cc(=O)oc2c1 | 1 | 1.1 | 1 | 2.1* | i | 5%
C/C=C/Cn1c(N(C)Cc2ccccc2)nc2c1c(=O)[nH]c(=O)n2C | 0 | 1.1 | 11 | 0.54 | + | 16%
Cc1ccc(-n2c(O)c(/C=N/n3cnnc3)c3ccccc3c2=O)cc1 | 3 | 1.1 | 0 | 2.2* | / | 2%
SMILES | Spn MK inh | A340 absorber | PMK inhibit | Autofluor 339 | Spn DPM-DC inh | NADH coupling
CNc1nc2sc3c(c2c(=O)n1C)CC(C)(C)SC3 | 6 | 1 | 2 | 2.2* | i | 5%
CCN(CC)CCn1cnc2c([nH]c3cccc(OC)c32)c1=O | 6 | 1 | 12 | 3.7* | / | 9%
CCC(=O)Oc1ccc2c(C)c(Cl)c(=O)oc2c1 | 1 | 1.1 | 0 | 2.2* | / | 1%
O=C(NCc1cccs1)C1CCCN(c2nc3ccccc3o2)C1 (centres undefined) | 10 | 0.99 | 25* | 1.1 | i | 12%
CCOc1ccc2[nH]c(=O)c(CN(CCO)C(=O)c3ccccc3F)cc2c1 | 0 | 1.1 | 1 | 3* | i | 6%
CCOc1cccc2cc(-c3cn4cc(C)ccc4n3)c(=O)oc12 | 1 | 1.1 | 5 | 5* | / | 3%
O=C(NCCN1CCN(C(=O)c2cc3ccccc3oc2=O)CC1)c1cc2ccccc2oc1=O | 3 | 1.1 | 17 | 1.3 | i | 7%
Cc1nc(N2CCN(C(=O)c3ccc(Cl)cc3)CC2)c(C#N)c2c1COC(C)(C)C2 | 2 | 1 | 8 | 2.3* | / | 5%
CSc1nc(N(CCO)CCO)c2sc3nc(-c4ccco4)c4c(c3c2n1)CCC4 | 12 | 1.1 | 0 | 2.3* | / | 6%
CCOC(=O)c1ccc(NC(=O)c2c(O)c3ccccc3n(C)c2=O)cc1 | 7 | 1.1 | 0 | 1.1 | i | 2%
O=C(c1coc2ccc(O)c(CN3CCOCC3)c12)C1CC1 | 13 | 1 | 13 | 1.1 | i | 9%
COc1ccc(CCNc2oc(COc3ccc(F)cc3)nc2C#N)cc1 | 1 | 1 | 1 | 1.1 | i | 0%
c1ccc2c(-c3nc4ncccc4o3)cccc2c1 | 8 | 1.1 | 4 | 3.8* | / | 6%
O=C(O)c1cc(NCc2ccc3c(c2)OCO3)ccc1N1CCOCC1 | 10 | 1 | 1 | 2.5* | i | 4%
CCOC(=O)N1CCC(NC(=O)CSc2cc(=O)n(C)c3ccccc23)CC1 | 35 | 1.1 | 42* | 1.7 | + | 38%
CCOC(=O)C1CCCN(C(=O)CN2CCN(Cc3ccc(Cl)cc3)C2=O)C1 (centres undefined) | 5 | 1.1 | 0 | 1.1 | i | 2%
Cc1cc(NC(=O)CCCC(=O)NCc2cccs2)no1 | 7 | 1 | 7 | 1.1 | i | 5%
CC(C)CNC(=O)c1c(N)n(/N=C/c2cccnc2)c2nc3ccccc3nc12 | 7 | 1 | 4 | 2.3* | / | 6%
Cc1cccc2cc(C#N)c(SCC(=O)N3CCC(C)CC3)nc12 | 6 | 1 | 14 | 1.1 | i | 8%
Cc1cccc(S(=O)(=O)C(C#N)c2nc3ccccc3nc2N2CCCC2)c1 (centres undefined) | 0 | 1.1 | 12 | 3.9* | / | 6%
CC1CCc2nn(CC(=O)NCCN3CCCCC3C)cc2C1 (centres undefined) | 5 | 1 | 10 | 1.1 | i | 1%
CC(NC(=O)CSc1nc2ccccc2c(=O)n1CCCO)c1ccccc1 (centres undefined) | 0 | 1 | 18 | 1.1 | i | 6%
O=c1c2cc(Cl)ccc2oc2nc3n(c(=O)c12)CCCS3 | 7 | 1.1 | 7 | 2.6* | i | 11%
N=c1c(C(=O)NCc2ccc(F)cc2)cc2c(=O)n3ccccc3nc2n1CCCN1CCOCC1 | 1 | 0.98 | 14 | 3* | / | 2%
C=CCNc1nc2c(c(=O)[nH]c(=O)n2C)n1Cc1cccc(C)c1 | 0 | 1 | 4 | 1.1 | i | 1%
C=CCOC(=O)Nc1c(C(=O)OC)[nH]c2ccccc12 | 1 | 1.1 | 0 | 1.4 | i | 0%

Screening results (PubChem BioAssay)
